This passage reports binding signal results from paper PMC9838217, “Structure of SALL4 zinc finger domain reveals link between AT-rich DNA binding and Okihiro syndrome”.

Common to all, as to test: HT-SELEX; high values mean tight binding
What all share (conditions): protein: recombinant; vector His6-GST; dsDNA, one strand shown

Experiment [1] deals with T1, SALL4 ZFC4 WT (HT-SELEX) (Mus musculus, UniProt Q8BX22 870-940).
T1 sequence: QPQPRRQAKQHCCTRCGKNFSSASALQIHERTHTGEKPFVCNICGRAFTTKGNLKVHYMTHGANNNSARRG
The method in brief:
(§1)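 Each canonical k-mer's binding signal is its read fraction expressed as fold change over the initial random library. Reads came from MiSeq sequencing, scanned for 6-mers, after up to 6 triplicate cycles in which purified recombinant mouse SALL4 zinc finger cluster 4 (residues 870–940, 1 µg) bound library DNA (1.5 µg first cycle, 200 ng later) in 100 µl of 10 mM Tris–HCl pH 7.5, 50 mM NaCl, poly(dI-dC), DTT for 10 min at room temperature. Complexes were then Ni2+ bead-captured, washed, PCR-amplified and reselected.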

In experiment [2] the target is T2, SALL4 ZFC4 R900W (HT-SELEX) (Mus musculus, UniProt Q8BX22 870-940, R900W).
T2 sequence: T1 sequence with R31W
In short, it runs like this:
as §1

The target in experiment [3] is T3, SALL4 ZFC4 G921D (HT-SELEX) (Mus musculus, UniProt Q8BX22 870-940, G921D).
T3 sequence: T1 sequence with G52D
In short, it runs like this: as §1

Positions count from the first letter of the chain named.

As for CTAACA, the binding signal in experiment [1] was determined as 1.32 ± 0.0481 fold-change vs cycle 0; in experiment [2] it was 1.48 ± 0.0428 fold-change vs cycle 0; in experiment [3], 1.41 ± 0.0893 fold-change vs cycle 0.
On to GCCTTA, for which the binding signal in experiment [1] is 0.573 ± 0.0273 fold-change vs cycle 0; in experiment [2] it was 0.685 ± 0.0271 fold-change vs cycle 0; in experiment [3], 0.783 ± 0.0268 fold-change vs cycle 0.
In the case of GATGAA, the figures for the binding signal in experiment [1], in experiment [2] and in experiment [3] were 1.45 ± 0.0431 fold-change vs cycle 0, 1.54 ± 0.0399 fold-change vs cycle 0 and 1.43 ± 0.0787 fold-change vs cycle 0, respectively.
Regarding ATATTA, the binding signal came out at 4.97 ± 0.422 fold-change vs cycle 0 in experiment [1], 2.59 ± 0.139 fold-change vs cycle 0 in experiment [2] and 2.22 ± 0.236 fold-change vs cycle 0 in experiment [3].
Consider GTAGCA, for which the binding signal in experiment [1] amounted to 0.6472 ± 0.00166 fold-change vs cycle 0; in experiment [2] it was 0.74 ± 0.0284 fold-change vs cycle 0; in experiment [3] it was 0.817 ± 0.0421 fold-change vs cycle 0.
GGTACC: the binding signal was found to be 0.421 ± 0.0151 fold-change vs cycle 0 in experiment [1], 0.521 ± 0.0308 fold-change vs cycle 0 in experiment [2] and 0.608 ± 0.0352 fold-change vs cycle 0 in experiment [3].
Taken in the same sequence, the figures for ATTTTG were 1.66 ± 0.083 fold-change vs cycle 0, 1.5 ± 0.0395 fold-change vs cycle 0 and 1.44 ± 0.0553 fold-change vs cycle 0.
For the sequence ACTCGA, the binding signal in experiment [1] was 0.761 ± 0.0231 fold-change vs cycle 0; in experiment [2], 0.839 ± 0.0214 fold-change vs cycle 0; in experiment [3], 0.905 ± 0.00699 fold-change vs cycle 0.
Turning to TCACGA, the binding signal amounted to 0.737 ± 0.0222 fold-change vs cycle 0 in experiment [1], 0.841 ± 0.0178 fold-change vs cycle 0 in experiment [2] and 0.889 ± 0.0148 fold-change vs cycle 0 in experiment [3].
As to CTCATC, the results for the binding signal in experiment [1], in experiment [2] and in experiment [3] were 0.898 ± 0.0192 fold-change vs cycle 0, 1.04 ± 0.0368 fold-change vs cycle 0 and 1.06 ± 0.0243 fold-change vs cycle 0, respectively.
Taken in the same sequence, the figures for ACTAAC were 1.38 ± 0.0461 fold-change vs cycle 0, 1.53 ± 0.0676 fold-change vs cycle 0 and 1.43 ± 0.0927 fold-change vs cycle 0.
The like results for ATGGCA were, in that order, 0.55 ± 0.0226 fold-change vs cycle 0, 0.607 ± 0.0241 fold-change vs cycle 0 and 0.733 ± 0.0739 fold-change vs cycle 0.
Taken in the same sequence, the figures for ATAGTG were 1.28 ± 0.0269 fold-change vs cycle 0, 1.33 ± 0.0375 fold-change vs cycle 0 and 1.31 ± 0.0797 fold-change vs cycle 0.
Consider CTAAAC, for which the binding signal in experiment [1] is 1.16 ± 0.0729 fold-change vs cycle 0; in experiment [2], 1.33 ± 0.0737 fold-change vs cycle 0; in experiment [3] it was 1.27 ± 0.0849 fold-change vs cycle 0.
With ACCTAT, the binding signal in experiment [1] was 1.37 ± 0.0376 fold-change vs cycle 0; in experiment [2] it was 1.45 ± 0.0775 fold-change vs cycle 0; in experiment [3] it was 1.43 ± 0.0809 fold-change vs cycle 0.
GAAAGC: the binding signal came out at 0.586 ± 0.0266 fold-change vs cycle 0 in experiment [1], 0.698 ± 0.0129 fold-change vs cycle 0 in experiment [2] and 0.775 ± 0.0469 fold-change vs cycle 0 in experiment [3].
Consider AGCAAC, for which the binding signal in experiment [1] came out at 0.642 ± 0.0202 fold-change vs cycle 0; in experiment [2], 0.736 ± 0.0162 fold-change vs cycle 0; in experiment [3], 0.849 ± 0.0333 fold-change vs cycle 0.
GTAGAA: the results for the binding signal in experiment [1], in experiment [2] and in experiment [3] were 1.21 ± 0.0427 fold-change vs cycle 0, 1.36 ± 0.0162 fold-change vs cycle 0 and 1.27 ± 0.0697 fold-change vs cycle 0, respectively.
Regarding CCTTTC, the binding signal came to 0.765 ± 0.031 fold-change vs cycle 0 in experiment [1], 0.942 ± 0.0414 fold-change vs cycle 0 in experiment [2] and 0.934 ± 0.0409 fold-change vs cycle 0 in experiment [3].
With ACCCGA, the binding signal in experiment [1] came to 0.382 ± 0.00644 fold-change vs cycle 0; in experiment [2], 0.46 ± 0.0102 fold-change vs cycle 0; in experiment [3], 0.576 ± 0.0588 fold-change vs cycle 0.
The like results for AACACC were, in that order, 0.749 ± 0.0181 fold-change vs cycle 0, 0.848 ± 0.0177 fold-change vs cycle 0 and 0.89 ± 0.0213 fold-change vs cycle 0.
Regarding TACGGA, the binding signal was 0.719 ± 0.0383 fold-change vs cycle 0 in experiment [1], 0.834 ± 0.0149 fold-change vs cycle 0 in experiment [2] and 0.856 ± 0.0265 fold-change vs cycle 0 in experiment [3].
Take AAGCAT: the binding signal came out at 1.23 ± 0.027 fold-change vs cycle 0 in experiment [1], 1.26 ± 0.0143 fold-change vs cycle 0 in experiment [2] and 1.273 ± 0.011 fold-change vs cycle 0 in experiment [3].
Turning to AGTTTG, the binding signal in experiment [1] stood at 1.14 ± 0.0447 fold-change vs cycle 0; in experiment [2], 1.23 ± 0.039 fold-change vs cycle 0; in experiment [3] it was 1.22 ± 0.0352 fold-change vs cycle 0.
For AATAAG, the binding signal was found to be 2.35 ± 0.133 fold-change vs cycle 0 in experiment [1], 2.15 ± 0.175 fold-change vs cycle 0 in experiment [2] and 1.86 ± 0.227 fold-change vs cycle 0 in experiment [3].
On to AACCCA, for which the binding signal in experiment [1] is 0.813 ± 0.0466 fold-change vs cycle 0; in experiment [2] it was 0.894 ± 0.0477 fold-change vs cycle 0; in experiment [3] it was 0.963 ± 0.0141 fold-change vs cycle 0.
Regarding ACTTCC, the binding signal in experiment [1] stood at 0.854 ± 0.0494 fold-change vs cycle 0; in experiment [2], 1.02 ± 0.0553 fold-change vs cycle 0; in experiment [3] it was 1.03 ± 0.0487 fold-change vs cycle 0.
Taken in the same sequence, the figures for CTATAC were 1.32 ± 0.0145 fold-change vs cycle 0, 1.46 ± 0.0569 fold-change vs cycle 0 and 1.37 ± 0.0569 fold-change vs cycle 0.
The like results for GACATC were, in that order, 0.75 ± 0.0336 fold-change vs cycle 0, 0.879 ± 0.011 fold-change vs cycle 0 and 0.967 ± 0.0135 fold-change vs cycle 0.
Take ATCAAG: the binding signal in experiment [1] turned out to be 1.41 ± 0.0614 fold-change vs cycle 0; in experiment [2] it was 1.55 ± 0.0618 fold-change vs cycle 0; in experiment [3], 1.47 ± 0.0828 fold-change vs cycle 0.
